Pin1 inh: blocks the human prolyl isomerase Pin1. Pin1 FP peptide displacement, HiFluor488, 10 min. AID 504891. Potency, µM (highest dose often 115 µM), for inactives: at the top dose activity, negative = inhibition, actives largely listed as inhibitors. Q13526. 390,000 compounds, 0.009% hits; active = well fitted inhibition curve with a large enough effect in the polarisation, with a control signal flat, not every such curve was filed as active; inconclusive = small, poorly fitted or top-dose-only effect, or effect the other way, or a change in a side signal; inactive = no such curve, though single readings can be large or run the other way; the % refers to the polarisation; note: % is set by controls: 0 for no effect and ±100 for the full control effect
Target sequence (Q13526 whole entry, looked up): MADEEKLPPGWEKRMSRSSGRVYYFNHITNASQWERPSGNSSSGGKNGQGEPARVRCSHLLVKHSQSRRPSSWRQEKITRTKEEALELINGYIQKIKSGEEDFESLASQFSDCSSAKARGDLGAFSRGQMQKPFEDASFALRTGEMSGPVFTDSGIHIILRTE
VDR inh: vitamin D3 receptor (human) inhibition. VDR-SRC2-3 peptide fluorescence polarization, 2 h. AID 504847. 400,000 compounds, 0.93% hits. Potency, µM, without a hit: max response, negative = inhibition, most hits filed as inhibitors. P11473; note: % is set by controls: 0 for no effect and ±100 for the full control effect
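Compounds are added to VDR with labelled SRC2-3 coactivator peptide and held 2 h at room temperature. Inhibition of the VDR–peptide interaction is then read as a change in fluorescence polarization.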
TDP1 inh: TDP1 (human) enzyme inhibition. recombinant TDP1, AlphaScreen DNA substrate cleavage. Potency, µM (titrated, usually from 130 µM), inactives show top-dose activity change, negative = inhibition, actives largely listed as inhibitors. 350,000 compounds, 0.28% hits. AID 485290; note: % is set by controls: 0 for no effect and ±100 for the full control effect; nearly all actives have a fitted effect of over 40% in size
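Compounds were preincubated with Tdp1 (1 nM final) for 15 min at room temperature before substrate (15 nM final) started a 5 min reaction; beads (10 ug/ml final) were then added for 10 min before AlphaScreen detection.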
Tb PFK block: blocks T. brucei phosphofructokinase. T. brucei PFK, ADP-Glo luminescence. 330,000 compounds, 0.17% hits. O15648. Potency, µM (series often up to 57.5 µM), for inactives: at the highest dose activity, negative = inhibition, most hits filed as inhibitors;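 note: 0% = uninhibited 1x PFK enzyme wells and -100% = no-enzyme wells; nearly all actives have a fitted effect of over 60% in size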
Target sequence (O15648 whole entry, looked up): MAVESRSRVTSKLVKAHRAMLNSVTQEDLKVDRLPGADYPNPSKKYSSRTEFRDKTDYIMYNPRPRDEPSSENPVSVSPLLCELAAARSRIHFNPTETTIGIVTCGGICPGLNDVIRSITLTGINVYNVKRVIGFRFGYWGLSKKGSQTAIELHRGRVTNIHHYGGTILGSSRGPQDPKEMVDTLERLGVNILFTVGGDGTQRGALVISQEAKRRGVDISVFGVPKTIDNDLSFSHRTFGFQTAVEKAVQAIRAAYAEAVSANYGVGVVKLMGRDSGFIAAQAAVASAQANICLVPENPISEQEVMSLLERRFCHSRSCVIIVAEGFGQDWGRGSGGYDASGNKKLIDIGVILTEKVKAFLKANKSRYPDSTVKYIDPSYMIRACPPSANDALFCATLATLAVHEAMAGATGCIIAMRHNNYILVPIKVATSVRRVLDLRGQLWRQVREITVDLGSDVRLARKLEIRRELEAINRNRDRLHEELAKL
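Luminescent ADP detection (ADP-Glo, two-step: ATP depletion then ADP-to-ATP conversion for luciferase) reported PFK activity after 45 min room-temperature reaction of 1.25 nM enzyme with 0.5 mM F6P and 0.1 mM ATP at pH 8.0.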
PLK1 PBD inh: blocks phosphopeptide binding to human PLK1 polo-box domain. P53350. Plk1 PBD binding of FITC phosphopeptide, fluorescence polarization. Potency, µM, without a hit: max response, negative = inhibition, usual class: inhibitors. 360,000 compounds, 2.8% hits. AID 720504; note: series mostly up to about 57 µM; % is set by controls: 0 for no effect and ±100 for the full control effect; nearly all actives have a fitted effect of over 65% in size
S-ASM inh: human S-ASM enzyme inhibition; P17405; placental ASM, HMU-PC fluorogenic substrate, 60 min; Potency, µM (top dose mostly 57.5 µM), for inactives: top-dose activity change, negative = inhibition, most hits filed as inhibitors; 340,000 compounds, 0.006% hits
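Fluorogenic HMU-PC substrate (9 uM final) is turned over by placental ASM in 60 min at 37 C after a 10 min compound preincubation. Reaction ended by alkaline stop (pH 10), with fluorescence read at 386/447 nm.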
Numbers without * were called inactive; i = inactive; ? = inconclusive; . = not tested or not shown; ! = not active in a repeat; [ ] = dose if it differs, or a comment. Only some compounds are listed: those with a hit (about 3.1% of all), similar ones and a draw of the others. Unless noted, calls come from the whole dose curve; as a rule, active = well fitted curve in the direction sought with a large enough effect; inconclusive = small, poorly fitted or top-dose-only effect, or another doubt; inactive = no such curve, though single readings can be large; an effect the other way counts as inactive or inconclusive. Potency is the fitted concentration of half-maximal effect.

SMILES	Pin1 inh	VDR inh	TDP1 inh	Tb PFK block	PLK1 PBD inh	S-ASM inh
COc1ccc(NC(=O)c2cc3c(C)nn(-c4ccccc4)c3s2)c(OC)c1	-3.6%	-1.2%	.	.	.	.
Cn1c(N=NC(=O)c2ccccc2)c(O)c2ccccc21	0.5%	?	5.6%	0.6%	26.7µM*	-6.0%
Cc1cccc(S(=O)(=O)C(C#N)c2nc3ccccc3nc2N2CCCC2)c1 (stereo not drawn)	?	3.6%	8.8%	0.3%	29.9µM*!	336.8%
CCN1C(=NCCOC)N[C@@H](CCc2ccccc2)[C@H](C(=O)OC)[C@H]1C	-3.7%	-9.4%	.	3.0%	-6.3%	2.0%
CN1CCN(c2nc(-c3ccccn3)nc3ccccc23)CC1	4.0%	-5.7%	9.4%	-0.8%	3.0%	0.9%
CS(=O)(=O)C1=NSC2=NC(=O)/C(=C\c3cccn3-c3ccc(Cl)cc3)C(=N)N21	-13.2%	?	79.4µM*	-28.7%	21.2µM*	-21.5%
CC1=NOC(=O)/C1=C/c1ccc2c(c1)OCO2	2.9%	31.6µM*	-2.5%	-1.6%	?	2.9%
CCCSc1nc(O)c(C(c2ccc(OC)c(O)c2)c2c(O)nc(SCCC)n(C)c2=O)c(=O)n1C	-2.5%	35.5µM*	-4.5%	2.3%	9.47µM*	-4.8%
Cc1cc2oc(C(=O)Nc3cccc(-c4nc5ccccc5o4)c3)c(C)c2cc1C	?	3.4%	-3.6%	.	.	.
Nc1nc2c(ncn2[C@@H]2O[C@H](CO)[C@@H](O)[C@H]2O)c(=O)[nH]1	.	3.3%	-6.1%[56.1 µM]	.	.	.
Cc1ccccc1C(=O)NC(=S)Nc1ccc(S(=O)(=O)N(C)c2ccccc2)cc1	54.8%	-8.5%	-0.5%	1.1%	26.7µM*	-5.2%
Cc1ccc(NS(=O)(=O)c2cc3c(cc2Cl)NC(=O)C3)cc1C	11.0%	.	0.1%	.	.	.
Cc1ccc(-n2nnnc2C(Cl)c2nnnn2-c2ccc(C)cc2)cc1	3.9%	25.1µM*	0.6%	-13.0%	?	0.4%
O=C(O)C1=CC[C@@H](c2ccc(Cl)cc2)N(S(=O)(=O)c2ccc(Cl)cc2)[C@H]1c1ccc(Br)cc1	.	-28.4%	-14.2%	1.2%	26.7µM*	-11.3%
COc1ccc2c(c1)NC(c1cccnc1)=NC(c1ccc(F)cc1)=N2	-8.5%	15.5%	7.0%	.	.	.
CC1C(=O)N(Cc2cn(CCC3OCCO3)nn2)CCS(=O)(=O)N1Cc1ccc(-c2ccncc2)cc1 (stereo not drawn)	.	.	.	.	0.5%	.
CCc1ccc(NC(=O)c2nc(S(=O)(=O)Cc3ccccc3)ncc2Cl)cc1	.	.	0.8%	-16.8%	.	.
Cc1cccc(C)c1NC(=O)C1CCCN1S(=O)(=O)c1ccc(-c2ccc(=O)[nH]n2)s1 (stereo not drawn)	-5.0%	?	5.0%	-2.0%	11.9µM*	-2.1%
CCC1=NN2C(=N)/C(=C/c3ccc(OS(=O)(=O)c4ccccc4)c(OC)c3)C(=O)N=C2S1	0.6%	-25.4%	6.2%	1.8%	18.9µM*	-3.4%
CC(=O)c1cccc(NC(=O)c2ccc3nc(C(C)C)oc3c2)c1	-1.8%	-6.7%	1.8%	.	.	.
O=C(CSc1ncnc2c1nnn2Cc1ccccc1)NC1CCCC1	-0.4%	-2.9%	2.3%	0.6%	-29.5%	6.1%
COc1ccc2c(c1)Cc1sc(NC(=O)c3ccccc3C)nc1-2	-4.6%	25.1µM*	4.2%	.	.	.
CCOC(=O)C1CCN(C(=O)Cn2nc(CC)n3c(cc4sccc43)c2=O)CC1	-3.0%	-5.9%	-2.0%	.	.	.
CCOC(=O)c1c(N)sc2c1CCC(CC)C2 (stereo not drawn)	0.5%	-9.5%	5.6%	3.9%	?	-1.8%
Cc1cc(C)n(CC(=O)Nc2cccc(C(F)(F)F)c2)n1	5.9%	-3.8%	5.3%	-2.6%	0.5%	-1.0%
SMILES	Pin1 inh	VDR inh	TDP1 inh	Tb PFK block	PLK1 PBD inh	S-ASM inh
CCOC(=O)CSc1nc(-c2ccc(OC)cc2)ns1	-0.5%	-8.3%	-2.8%	-6.3%	10.6µM*	4.2%
CC1CCN(C(=O)C(C)NCc2ccc(F)cc2)CC1 (stereo not drawn)	-7.0%	?	.	-6.3%	16.8µM*	2.7%
CCN(C(=O)c1cc(S(=O)(=O)N2CCc3ccccc32)cn1C)c1cccc(C)c1	13.4%	3.3%	3.9%	.	.	.
CCC(C)Nc1nc(N)c([N+](=O)[O-])c(NCc2ccccc2)n1 (stereo not drawn)	-5.4%	-8.7%	.	0.6%	29.9µM*	-11.5%
c1cncc(CNc2ncncc2-c2ccoc2)c1	.	50.1µM*	.	.	.	.
CN1CCN(CC(=O)Nc2nnc(-c3cccs3)s2)CC1	-1.6%	12.6%	5.5%	-3.8%	1.0%	2.1%
Nc1cc(C(=O)O)ccc1Sc1ccccc1C(=O)O	-5.2%	?	44.7µM*	19.5%	10.6µM*	4.0%
C=C(C(C)=O)C(O)/C=C/c1ccco1 (stereo not drawn)	.	6.0%	11.2µM*	.	.	.
O=C(NCCS(=O)(=O)N1CCN(c2ccc(F)cc2)CC1)c1cccc(C(F)(F)F)c1	2.5%	14.1%	1.8%	.	.	.
CCCCCCCCN1[C@@H](CC(=O)O)c2cc(C(F)(F)F)ccc2S1(=O)=O	-0.6%	-16.8%	.	.	-20.3%	2.4%
NS(=O)(=O)c1ccc(NS(=O)(=O)c2ccc(C3CNC(=O)C3)cc2)cc1 (stereo not drawn)	-4.4%	?	13.5%	0.0%	29.9µM*	4.1%
O=C1NC(=S)NC(=O)C1=Cc1ccccc1C(=O)O	.	?	.	.	23.8µM*	-0.4%
Cc1cc2c(cc1S(=O)(=O)N1CCN(c3cccc(C(F)(F)F)c3)CC1)OCC(=O)N2	-0.8%	?	-0.4%	-4.0%	21.2µM*	-9.5%
O=C1C(c2ccccc2)=[N+]([O-])c2ccccc21	-6.6%	3.98µM*	10.9%	-11.8%	0.168µM*	-1.0%
COc1cc(C)ccc1OCCOc1cc(C)ccc1Cl	2.1%	-5.8%	-2.9%	-3.2%	23.8µM*	-2.5%
Cc1cc(C)cc(NC(=O)CSc2nc(-c3ccccc3)c3cc(F)ccc3n2)c1	-7.4%	7.3%	-4.7%	.	.	.
NC(=O)c1ccc(NC(=S)NCc2ccco2)cc1	1.2%	-0.9%	-2.6%	-3.9%	-4.7%	1.1%
C=CCN(C(=O)CCC(=O)Nc1cc(C)on1)C(C(=O)NC1CCCC1)c1ccc(CC)cc1 (stereo not drawn)	-4.4%	?	2.4%	-2.4%	26.7µM*	-2.8%
COCc1ccc(C(=O)NCC2(N3CCCCC3)CCCCC2)cc1	-0.8%	?	.	-2.3%	29.9µM*	-2.4%
COc1ccc(NC(=S)c2ccncc2)cc1	6.1%	-19.7%	.	-7.0%	-5.6%	-2.7%

Screening data as filed in PubChem.
